# Inconclusive results are not listed. Values without a mark were called inactive. Activity calls are given as the source filed them. The call rests on the fitted dose curve; in most records, active means well fitted curve in the direction sought with a large enough effect; inconclusive means small, poorly fitted or top-dose-only effect, or another doubt; inactive means no such curve, though single readings can be large; an effect the other way counts as inactive or inconclusive.
# What was measured:
# CRL-7250 = normal cell line; experiment: Cytotoxic Profiling of Annotated Libraries Using Quantitative High-Throughput Screening (AID 1296008); details: Five cell lines viability, CellTiter-Glo ATP luminescence, 48-72 h; max response: stronger effect = lower value; further: nearly all actives have a fitted effect of over 60% in size
# Summary of the method: (§1)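 Cells exposed to compounds for 48 or 72 hr at 37 degrees Celsius. Viability read as ATP-coupled luminescence with CellTiter-Glo after 10 min at room temperature.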
# HEK293 = experiment: as above; details: Five cell lines viability, CellTiter-Glo ATP luminescence, 48-72 h; max response: stronger effect = lower value
# Summary of the method: as §1
# HaCat = experiment: as above; details: Five cell lines viability, CellTiter-Glo ATP luminescence, 48-72 h; max response: stronger effect = lower value
# Summary of the method: as §1
# NIH3T3 = experiment: as above; details: Five cell lines viability, CellTiter-Glo ATP luminescence, 48-72 h; max response: stronger effect = lower value
# Summary of the method: as §1
# CASKI = experiment: Primary qHTS to identify gynecologic anti-cancer compounds using libraries of approved drugs and bioactive compounds (AID 1345084); details: Gynecologic cancer cell panel viability, ATPlite luminescence, 48 h; series mostly up to 57.5 µM; further: nearly all actives have a fitted effect of over 55% in size
# Summary of the method: (§2)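 Cells, 1,000 per well, were allowed to settle for 16 h at 37 C before compound addition. Five concentrations were tested for 48 h, and viability was read by ATPlite luminescence after 15 min at room temperature.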
# HeLa = experiment: as above; details: Gynecologic cancer cell panel viability, ATPlite luminescence, 48 h; series mostly up to 57.5 µM
# Summary of the method: as §2
# Hek293T = experiment: as above; details: Gynecologic cancer cell panel viability, ATPlite luminescence, 48 h, control line for the selectivity index; series mostly up to 57.5 µM
# Summary of the method: as §2
# JEG-3 = experiment: as above; details: Gynecologic cancer cell panel viability, ATPlite luminescence, 48 h; series mostly up to 57.5 µM
# Summary of the method: as §2
# C33A = experiment: as above; details: Gynecologic cancer cell panel viability, ATPlite luminescence, 48 h; series mostly up to 57.5 µM
# Summary of the method: as §2
# CAOV3 = experiment: as above; details: Gynecologic cancer cell panel viability, ATPlite luminescence, 48 h; series mostly up to 57.5 µM
# Summary of the method: as §2
# Es-2 = experiment: as above; details: Gynecologic cancer cell panel viability, ATPlite luminescence, 48 h; series mostly up to 57.5 µM
# Summary of the method: as §2
# OV90 = experiment: as above; details: Gynecologic cancer cell panel viability, ATPlite luminescence, 48 h; series mostly up to 57.5 µM
# Summary of the method: as §2
# On the % scale 0 is the no-effect control and ±100 the full control effect; potency means the concentration at half of the fitted maximal effect.
SMILES,Potency (CRL-7250),Potency (HEK293),max response (HaCat) [%],Potency (NIH3T3),Potency (CASKI),Potency (HeLa),Potency (Hek293T),Potency (JEG-3),max response (NIH3T3) [%],Potency (C33A),Potency (CAOV3),Potency (Es-2),Potency (OV90),Potency (HaCat),max response (CRL-7250) [%],max response (HEK293) [%]
CCNC(=O)Nc1ccc(-c2nc3c(c(N4CCOCC4C)n2)CCN(C2COC2)C3)cc1 (stereo not given),0.206 µM (active),1.46 µM (active),-28.1,2.31 µM (active),inactive,inactive,2.82 µM (active),inactive,–,–,–,–,–,–,–,–
COc1ccc(C[C@H]2COC(=O)[C@@H]2Cc2ccc(O[C@@H]3O[C@H](CO)[C@@H](O)[C@H](O)[C@H]3O)c(OC)c2)cc1OC,0.893 µM (active),1.78 µM (active),-11.8,–,–,inactive,–,inactive,-30.4,inactive,inactive,inactive,inactive,–,–,–
COc1c(C)cnc(Cn2cc(C#CCC(C)(C)O)c3c(Cl)nc(N)nc32)c1C,0.259 µM (active),0.0517 µM (active),–,0.206 µM (active),–,inactive,0.282 µM (active),–,–,–,–,–,–,0.0731 µM (active),–,–
COc1cc(N2CCC(N3CCN(C)CC3)CC2)ccc1Nc1ncc(Cl)c(Nc2ccccc2P(C)(C)=O)n1,2.06 µM (active),5.8 µM (active),–,1.64 µM (active),10 µM (active),6.31 µM (active),–,inactive,–,–,–,–,–,1.84 µM (active),–,–
C=C(C)C(=O)OC1CC2(C)OC(=CC2=O)C(=C)CC2OC(=O)C(=C)C12 (stereo not given),3.21 µM (active),0.718 µM (active),–,2.86 µM (active),inactive,inactive,6.31 µM (active),inactive,–,–,–,4.47 µM (active),–,5.08 µM (active),–,–
CC(C)NCCCn1c(Sc2cc3c(cc2I)OCO3)nc2c(N)ncnc21,0.411 µM (active),0.184 µM (active),–,0.291 µM (active),–,inactive,–,–,–,1.58 µM (active),1.58 µM (active),–,0.398 µM (active),0.231 µM (active),–,–
CN[C@@H]1[C@H](O[C@H]2[C@H](O[C@@H]3[C@@H](O)[C@H](O)[C@@H](N=C(N)N)[C@H](O)[C@H]3N=C(N)N)O[C@@H](C)[C@]2(O)CO)O[C@@H](CO)[C@H](O)[C@H]1O,–,–,-0.834,–,inactive,inactive,inactive,inactive,3.49,inactive,–,inactive,inactive,–,1.43,-16.2
COc1cc(N2CCC(O)CC2)ccc1Nc1nc(Nc2ccccc2S(=O)(=O)C(C)C)c2[nH]cnc2n1,–,5.8 µM (active),–,7.31 µM (active),–,–,inactive,inactive,–,inactive,–,inactive,inactive,18.4 µM (active),-7.74,–
COC(=O)C1=CO[C@@H](O[C@@H]2O[C@H](CO)[C@@H](O)[C@H](O)[C@H]2O)[C@H]2[C@@H]1C=C[C@]21C=C([C@H](C)OC(=O)/C=C/c2ccc(O)cc2)C(=O)O1,1.22 µM (active),1.72 µM (active),–,3.06 µM (active),–,–,–,–,–,–,–,–,inactive,3.85 µM (active),–,–
CC1(C(=O)Nc2ccc(F)nc2)CCCN1c1nc(Nc2cc(C3CC3)[nH]n2)c2cccn2n1 (stereo not given),8.2 µM (active),5.17 µM (active),–,4.61 µM (active),–,–,5.01 µM (active),–,–,inactive,–,inactive,3.55 µM (active),2.06 µM (active),–,–
CCCC1(CCC)CCC2(CCN(CCCN(CC)CC)C2)CC1,4.11 µM (active),1.84 µM (active),–,3.66 µM (active),8.91 µM (active),7.08 µM (active),8.91 µM (active),5.62 µM (active),–,6.31 µM (active),–,10 µM (active),7.08 µM (active),4.61 µM (active),–,–
C=CC(=O)Nc1ccc(CN2C(=O)N(c3cc(OC)cc(OC)c3)Cc3cnc(Nc4ccc(N5CCN(C)CC5)cc4)nc32)cc1,0.411 µM (active),11.6 µM (active),–,8.2 µM (active),14.1 µM (active),–,inactive,–,–,–,–,inactive,inactive,5.17 µM (active),–,–
Cc1nc(-c2cn3c(n2)-c2ccc(-c4cnn(C(C)(C)C(N)=O)c4)cc2OCC3)n(C(C)C)n1,–,6.51 µM (active),–,5.17 µM (active),–,inactive,15.8 µM (active),–,–,–,35.5 µM (active),inactive,–,2.91 µM (active),4.52,–
CN1CCC(NC(=O)c2cc(-c3c(O)cc(O)cc3Oc3ccc([N+](=O)[O-])cc3)on2)CC1,0.366 µM (active),0.206 µM (active),–,5.8 µM (active),–,inactive,1 µM (active),–,–,0.708 µM (active),0.398 µM (active),–,–,1.46 µM (active),–,–
COc1cc(N2CCC(N)CC2)ccc1Nc1ncc(Cl)c(-c2c[nH]c3ccccc23)n1,6.51 µM (active),4.61 µM (active),–,2.31 µM (active),28.2 µM (active),3.98 µM (active),–,inactive,–,–,22.4 µM (active),inactive,–,5.17 µM (active),–,–
COc1ccc(N(C(=O)Nc2c(C)cccc2C)c2cc(Nc3ccc(N4CCN(C)CC4)cc3)ncn2)c(OC)c1,2.91 µM (active),14.6 µM (active),–,2.06 µM (active),inactive,inactive,–,inactive,–,inactive,–,inactive,–,7.31 µM (active),–,–
C/C1=C/CCC2=CC(OC2=O)C(C)(C)/C=C/C1=O (stereo not given),2.31 µM (active),1.3 µM (active),–,4.11 µM (active),6.31 µM (active),–,12.6 µM (active),–,–,10 µM (active),–,8.91 µM (active),–,2.59 µM (active),–,–
C/C1=C\[C@@H](C)C[C@@H](C)[C@@H](Cc2cnco2)OC(=O)/C(C)=C/[C@@H](C)C[C@@H](C)[C@@H](Cc2cnco2)OC1=O,2.52 µM (active),0.632 µM (active),-7.73,–,–,inactive,–,inactive,-16.6,inactive,–,–,inactive,–,–,–
